Several values for one entry are separate records, joined by “and”; a condition that tells them apart may be missing. Equal values may be shown once. Inconclusive results are not listed. Entries that show only a call come without a potency. Some compounds were tested as several samples or in several runs, with calls that do not always agree. Activity calls are given as the source filed them. Unless noted, calls come from the whole dose curve.
What was measured:
[1] = Nuclear factor erythroid 2-related factor 2/antioxidant responsive element (Nrf2/ARE) small molecule agonists: qHTS cell viability counter screen in human keratinocytes (AID 1919968; active = well fitted curve in the direction sought with a large enough effect in the repeat runs; an effect the other way counts as inactive or inconclusive; note: nearly all actives have a fitted effect of over 55% in size; note: potency is the fitted concentration of half-maximal effect)
Summary of the method: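 CellTiter-Fluor fluorescence, read 1 h after reagent, gave viability in the same wells as the ARE-luciferase assay. KeratinoSens cells (1,500/well) had 23 h compound exposure at 37 C/5% CO2 following 5 h plating.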

[2] = Nuclear factor erythroid 2-related factor 2/antioxidant responsive element (Nrf2/ARE) small molecule agonists: luciferase reporter gene qHTS assay in human keratinocytes (AID 1919969); note: nearly all actives have a fitted effect of over 35% in size; note: potency is the fitted concentration of half-maximal effect
[3] = biological target: KiSS-1 receptor (Homo sapiens) (UniProt Q969F8); experiment: Human kisspeptin (KISS1R) small molecule agonists, calcium flux assay in KISS1R-HEK293 cells (AID 1920064; active = well fitted curve in the direction sought with a large enough effect in the repeat runs; an effect the other way counts as inactive or inconclusive)
Summary of the method: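 Agonist mode: intracellular calcium rise tracked at 1 s intervals over 3 min (480/540 nm) immediately after compound addition to dye-loaded KISS1R-HEK293 stable cells. Each compound tested at 15 concentrations in triplicate.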

[4] = G protein-coupled receptor (GPCR) small molecule agonists, calcium flux assay: HEK293 wild type cell line counter screen (AID 1920065)
Summary of the method: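 Calcium flux counter screen: compound added in agonist mode at 15 concentrations in triplicate to dye-loaded parental HEK293 cells. Fluorescence (480/540) read kinetically for 3 min; ATP served as positive control.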

[5] = p53 small molecule agonists, cell-based qHTS assay with rat liver microsomes (AID 1963578)
Summary of the method: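 Each plate received p53RE-bla cells, then compound, then rat liver microsomes and NADPH (both 0.5 mg/mL final). Plates were held 16 h at 37 C, and beta-lactamase activity was detected with LiveBLAzer over 2 h.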

[6] = p53 small molecule agonists, cell-based qHTS assay with human liver microsomes: qHTS cell viability counter screen (AID 1963579); note: nearly all actives have a fitted effect of over 45% in size; note: potency is the fitted concentration of half-maximal effect
Summary of the method: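 Tox21 library compounds, delivered from DMSO stocks, were tested on p53RE-bla cells together with 0.5 mg/mL human liver microsomes and 0.5 mg/mL NADPH (final) over 16 h at 37 C; CellTiter-Glo luminescence served as the cytotoxicity measure.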

[7] = p53 small molecule agonists, cell-based qHTS assay with rat liver microsomes: qHTS cell viability counter screen (AID 1963580); note: nearly all actives have a fitted effect of over 45% in size; note: potency is the fitted concentration of half-maximal effect
Summary of the method: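 Cytotoxicity counter screen: intracellular ATP measured by CellTiter-Glo luminescence in the same wells as the beta-lactamase reporter read, on HCT-116 p53RE-bla cells exposed 16 h at 37 C to compounds with rat liver microsomes and NADPH, each 0.5 mg/mL final.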

[8] = p53 small molecule agonists, cell-based qHTS assay: qHTS cell viability counter screen (AID 1963581); note: nearly all actives have a fitted effect of over 45% in size; note: potency is the fitted concentration of half-maximal effect
Summary of the method: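 Counter screen read by CellTiter-Glo luminescence (ATP content, 30 min at room temperature), run in the same wells as the beta-lactamase reporter read. HCT-116 p53RE-bla cells saw compounds for 16 h at 37 C.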

[9] = biological target: 5-hydroxytryptamine receptor 2A (Homo sapiens) (UniProt P28223); experiment: 5-hydroxytryptamine receptor 2A (HTR2A) small molecule antagonists, cell-based qHTS assay (AID 1963586); note: nearly all actives have a fitted effect of over 45% in size
Summary of the method: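 CHO cells stably expressing human HTR2A were plated for 18 h at 37 C, then loaded with calcium dye for 1 h. Compounds were preincubated 5 min at room temperature before DOI (4 nM solution) was added. Kinetic fluorescence was read for 3 min.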

[10] = biological target: 5-hydroxytryptamine receptor 2A (Homo sapiens) (UniProt P28223); experiment: 5-hydroxytryptamine receptor 2A (HTR2A) small molecule agonists, cell-based qHTS assay (AID 1963587); note: nearly all actives have a fitted effect of over 30% in size; note: potency is the fitted concentration of half-maximal effect
Summary of the method: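 CHO cells stably expressing human HTR2A, plated 18 h, loaded with calcium dye 1 h at 37 C. Agonist mode: compounds added and intracellular calcium fluorescence recorded kinetically for 2 min at 1 sec intervals.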

[11] = biological target: Muscarinic acetylcholine receptor M1 (Homo sapiens) (UniProt P11229); experiment: Cholinergic receptor muscarinic 1 (CHRM1) small molecule agonists, cell-based qHTS assay (AID 1963589); note: nearly all actives have a fitted effect of over 35% in size; note: potency is the fitted concentration of half-maximal effect
Summary of the method: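 Agonist-mode calcium-flux screen: compounds at 15 concentrations, three independent runs, were pin-transferred onto dye-loaded human CHRM1-CHO cells. Fluorescence was then recorded kinetically every second over minutes.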

[12] = biological target: Beta-2 adrenergic receptor (Homo sapiens) (UniProt P07550); experiment: Adrenergic beta2 receptor (ADRB2) small molecule antagonists, cell-based qHTS assay (AID 1963592); note: series mostly up to about 92 µM; nearly all actives have a fitted effect of over 50% in size
Summary of the method: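 Assay format: CHO-ADRB2 cells, 18-20hr seeding at 37C/5% CO2, then compound plus 1nM isoproterenol agonist mix for 0.5hr RT. Homogeneous time-resolved fluorescence cAMP detection after 1hr, expressed as 665/615 nm ratio.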

[13] = biological target: D(2) dopamine receptor (Homo sapiens) (UniProt P14416); experiment: Dopamine D2 receptor (DRD2) small molecule agonists, cell-based qHTS assay (AID 1963594); note: nearly all actives have a fitted effect of over 35% in size
Summary of the method: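 HEK293 cells stably expressing human DRD2, pre-treated with PDE inhibitor Ro20-1724 (0.1 mM final) and compound 10 min at room temperature, then stimulated with NKH477 (200nM […]) for 30 min. cAMP read by HTRF (665/620 nm).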

[14] = biological target: D(2) dopamine receptor (Homo sapiens) (UniProt P14416); experiment: Dopamine D2 receptor (DRD2) small molecule antagonists, cell-based qHTS assay (AID 1963595; active = well fitted inhibition curve with a large enough effect in the signal ratio in the repeat runs, with a control signal flat; the % refers to the signal ratio; note: potency is the fitted concentration of half-maximal effect)
Summary of the method: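 Antagonist mode in DRD2-HEK293 cells: after compound addition with 0.1 mM Ro20-1724, cells received quinpirole (12 nM) and NKH477 (200 nM) for 30 min at room temperature; HTRF cAMP read after 1 h detection.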

[15] = p53 small molecule agonists, cell-based qHTS assay with human liver microsomes (AID 1963577);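 note: p53 response element beta-lactamase reporter cells with liver microsomes plus NADPH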
Summary of the method: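 Metabolically competent format: test substances, human liver microsomes and NADPH (both 0.5 mg/mL final) incubated with p53RE-bla cells 16 h at 37 C. Beta-lactamase reporter signal then quantified by fluorescence.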

[16] = p53 small molecule agonists, cell-based qHTS assay (AID 1963582; active = well fitted activation curve with a large enough effect in the signal ratio in the repeat runs, not every such curve was filed as active; the % refers to the signal ratio)
Summary of the method: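 Read-out is beta-lactamase FRET fluorescence after 2 h at room temperature with LiveBLAzer B/G substrate. p53 response element-bla cells were treated 16 h at 37 C with compounds in DMSO, added 5 h after seeding.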

[17] = biological target: Muscarinic acetylcholine receptor M1 (Homo sapiens) (UniProt P11229); experiment: Cholinergic receptor muscarinic 1 (CHRM1) small molecule antagonists, cell-based qHTS assay (AID 1963588); note: nearly all actives have a fitted effect of over 40% in size
Summary of the method: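 Compounds were tested at 15 concentrations in three independent runs. Dye-loaded CHRM1-CHO cells were exposed 5 min at room temperature before stimulation by acetylcholine added at 50nM. Intracellular calcium was read kinetically on FDSS for 3 min.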

[18] = cAMP Responsive Elements (CRE) small molecule agonists, cell-based qHTS assay (AID 1963590)
Summary of the method: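 Agonist mode: compound added to CRE-bla HEK 293T cells (2,000/well, 18 h after plating) for 3 h at 37 C/5% CO2. Reporter activity detected via FRET beta-lactamase substrate, 2 h room-temperature loading.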

[19] = cAMP Responsive Elements (CRE) small molecule antagonists, cell-based qHTS assay (AID 1963591; active = well fitted inhibition curve with a large enough effect in the signal ratio in the repeat runs, not every such curve was filed as active; the % refers to the signal ratio)
Summary of the method: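 Antagonist mode: compounds are added alongside the adenylyl cyclase activator NKH477 (0.25 uM final) to CRE-bla HEK293T cells for 3 h. LiveBLAzer FRET substrate, 2 h at room temperature, reports bla expression.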

[20] = biological target: Beta-2 adrenergic receptor (Homo sapiens) (UniProt P07550); experiment: Adrenergic beta2 receptor (ADRB2) small molecule agonists, cell-based qHTS assay (AID 1963593);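 note: CHO cells stably overexpressing human ADRB2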
Summary of the method: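 CHO cells stably over-expressing ADRB2 were plated overnight at 37C, then dosed with compounds plus a stimulation mix containing 100uM IBMX and 25uM Ro-20-1724 for 0.5hr at room temperature. cAMP was measured by HTRF competition, 1hr.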

Sequence of D(2) dopamine receptor (Homo sapiens) (P14416 whole entry, looked up): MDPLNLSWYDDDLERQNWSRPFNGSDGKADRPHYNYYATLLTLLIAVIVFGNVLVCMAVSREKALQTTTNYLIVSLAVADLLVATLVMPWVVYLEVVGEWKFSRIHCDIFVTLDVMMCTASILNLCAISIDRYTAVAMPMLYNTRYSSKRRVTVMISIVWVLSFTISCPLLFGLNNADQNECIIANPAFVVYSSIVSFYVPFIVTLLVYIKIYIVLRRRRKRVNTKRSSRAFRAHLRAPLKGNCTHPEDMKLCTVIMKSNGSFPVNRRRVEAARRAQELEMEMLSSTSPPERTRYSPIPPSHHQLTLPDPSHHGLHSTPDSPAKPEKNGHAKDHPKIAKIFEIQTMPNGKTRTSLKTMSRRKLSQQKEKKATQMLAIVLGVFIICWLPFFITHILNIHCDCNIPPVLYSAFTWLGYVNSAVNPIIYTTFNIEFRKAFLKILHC
Sequence of 5-hydroxytryptamine receptor 2A (Homo sapiens) (P28223 whole entry, looked up): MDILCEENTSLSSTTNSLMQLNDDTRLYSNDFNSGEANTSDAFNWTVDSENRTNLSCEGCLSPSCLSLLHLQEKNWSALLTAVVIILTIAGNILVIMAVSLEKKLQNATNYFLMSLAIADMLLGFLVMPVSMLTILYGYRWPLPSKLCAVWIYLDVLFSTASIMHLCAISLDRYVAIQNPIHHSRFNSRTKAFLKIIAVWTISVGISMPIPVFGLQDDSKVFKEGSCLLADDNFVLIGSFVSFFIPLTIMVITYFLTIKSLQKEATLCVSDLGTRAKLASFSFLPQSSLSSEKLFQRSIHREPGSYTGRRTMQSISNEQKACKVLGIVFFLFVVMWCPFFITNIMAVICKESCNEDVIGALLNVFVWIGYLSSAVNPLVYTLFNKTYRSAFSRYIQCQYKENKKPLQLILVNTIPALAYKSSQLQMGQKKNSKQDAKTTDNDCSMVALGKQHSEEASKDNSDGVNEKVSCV
Sequence of Muscarinic acetylcholine receptor M1 (Homo sapiens) (P11229 whole entry, looked up): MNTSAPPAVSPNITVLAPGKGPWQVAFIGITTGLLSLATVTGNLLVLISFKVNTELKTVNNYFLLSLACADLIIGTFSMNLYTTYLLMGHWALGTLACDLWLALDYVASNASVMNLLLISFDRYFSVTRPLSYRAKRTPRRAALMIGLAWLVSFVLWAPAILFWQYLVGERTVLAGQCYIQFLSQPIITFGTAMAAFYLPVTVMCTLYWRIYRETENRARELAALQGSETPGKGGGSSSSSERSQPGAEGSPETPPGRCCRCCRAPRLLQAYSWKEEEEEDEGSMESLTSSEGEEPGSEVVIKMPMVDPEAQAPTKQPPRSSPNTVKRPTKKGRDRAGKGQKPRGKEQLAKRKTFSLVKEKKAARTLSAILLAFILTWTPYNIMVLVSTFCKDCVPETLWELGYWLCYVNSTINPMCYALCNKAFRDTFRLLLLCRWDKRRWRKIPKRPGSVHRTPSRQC
Sequence of Beta-2 adrenergic receptor (Homo sapiens) (P07550 whole entry, looked up): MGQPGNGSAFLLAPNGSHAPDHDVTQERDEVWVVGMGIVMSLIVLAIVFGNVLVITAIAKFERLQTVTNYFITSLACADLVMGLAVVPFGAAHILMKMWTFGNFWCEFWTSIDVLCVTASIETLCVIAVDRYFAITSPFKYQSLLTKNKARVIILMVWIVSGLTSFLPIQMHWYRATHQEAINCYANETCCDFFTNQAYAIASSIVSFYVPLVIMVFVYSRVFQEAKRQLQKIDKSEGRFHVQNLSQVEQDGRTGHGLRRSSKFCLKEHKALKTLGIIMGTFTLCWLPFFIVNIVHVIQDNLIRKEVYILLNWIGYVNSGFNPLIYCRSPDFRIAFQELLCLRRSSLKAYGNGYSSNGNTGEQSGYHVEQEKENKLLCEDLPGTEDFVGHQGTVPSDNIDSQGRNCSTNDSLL
Sequence of KiSS-1 receptor (Homo sapiens) (Q969F8 whole entry, looked up): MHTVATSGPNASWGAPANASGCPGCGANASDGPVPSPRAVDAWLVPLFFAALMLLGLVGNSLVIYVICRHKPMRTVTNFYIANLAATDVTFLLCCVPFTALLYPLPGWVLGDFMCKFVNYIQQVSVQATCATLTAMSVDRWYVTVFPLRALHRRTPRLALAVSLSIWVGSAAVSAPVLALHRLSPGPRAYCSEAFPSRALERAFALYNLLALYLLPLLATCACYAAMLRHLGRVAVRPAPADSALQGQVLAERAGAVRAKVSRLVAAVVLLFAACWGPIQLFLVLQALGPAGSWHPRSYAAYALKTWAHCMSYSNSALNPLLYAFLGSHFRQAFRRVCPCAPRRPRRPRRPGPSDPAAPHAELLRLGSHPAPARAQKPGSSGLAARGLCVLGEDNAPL

Compound	Potency [1]	Potency [2]	Potency [3]	Potency [4]	Potency [5]	Potency [6]	Potency [7]	Potency [8]	Potency [9]	Potency [10]	Potency [11]	Potency [12]	Potency [13]	Potency [14]	Potency [15]	Potency [16]	Potency [17]	Potency [18]	Potency [19]	Potency [20]
CC(C)(C)c1ccc(O)c(O)c1	inactive	63.2 µM (active) and 8.63 µM (active)	inactive	inactive	inactive	inactive	inactive	inactive	inactive	inactive	inactive	inactive	inactive	inactive	–	–	–	–	–	–
COCCCOc1cc(C[C@@H](C[C@H](N)[C@@H](O)C[C@H](C(=O)NCC(C)(C)C(N)=O)C(C)C)C(C)C)ccc1OC	inactive	inactive	inactive	–	inactive	inactive	inactive	inactive	inactive	inactive	inactive	inactive	inactive	inactive	inactive	inactive	inactive	inactive	inactive	inactive
NC(=O)NNc1ccccc1	inactive	–	inactive	inactive	inactive	inactive	inactive	inactive	inactive	inactive	inactive	inactive	inactive	inactive	inactive	inactive	inactive	inactive	inactive	inactive
CC(=O)C(C)O (centres undefined)	inactive	–	inactive	inactive	inactive	inactive	inactive	inactive	inactive	inactive	inactive	inactive	inactive	inactive	inactive	inactive	inactive	inactive	inactive	inactive
Cc1cccc(C)c1NC(=O)CN1CCCCCC1	inactive	inactive	–	–	inactive	–	inactive	inactive	inactive	–	inactive	inactive	inactive	inactive	inactive	inactive	inactive	inactive	inactive	inactive
Cc1c(I)c(=O)n(-c2ccccc2)n1C	inactive	–	inactive	inactive	inactive	inactive	inactive	inactive	inactive	inactive	–	inactive	–	–	inactive	inactive	–	inactive	inactive	inactive
C1=COCCC1	inactive	–	inactive	inactive	inactive	inactive	inactive	inactive	inactive	inactive	inactive	inactive	–	inactive	inactive	inactive	inactive	inactive	inactive	–
COc1ccc(NC(C)=O)cc1	inactive	–	inactive	inactive	inactive	inactive	inactive	inactive	inactive	inactive	inactive	inactive	inactive	inactive	inactive	inactive	inactive	inactive	inactive	inactive
CCC1COC(=O)O1 (centres undefined)	inactive	–	inactive	inactive	inactive	inactive	inactive	inactive	inactive	inactive	inactive	–	inactive	inactive	inactive	inactive	inactive	inactive	inactive	inactive
COc1cccc2c1C(=O)c1c(O)c3c(c(O)c1C2=O)C[C@@](O)(C(C)=O)C[C@@H]3O[C@H]1C[C@H](N)[C@H](O)[C@H](C)O1	6.15 µM (active) and 2.37 µM (active)	–	inactive	inactive	–	–	–	–	–	–	–	–	–	–	–	–	–	–	–	–
CC(C)C(=O)C(C)C	inactive	–	inactive	inactive	inactive	inactive	inactive	inactive	inactive	inactive	inactive	inactive	inactive	inactive	inactive	inactive	inactive	inactive	–	inactive
CCCCCCOC(=O)CC	inactive	–	inactive	inactive	inactive	inactive	inactive	inactive	inactive	inactive	inactive	inactive	inactive	–	inactive	inactive	inactive	inactive	inactive	inactive
Cc1cncc(C)c1	inactive	–	inactive	inactive	inactive	inactive	inactive	inactive	inactive	inactive	inactive	–	inactive	inactive	inactive	inactive	inactive	inactive	inactive	inactive
CC(C)OC(=O)CCCCC(=O)OC(C)C	inactive	–	inactive	inactive	inactive	inactive	inactive	inactive	inactive	–	inactive	inactive	inactive	inactive	inactive	inactive	inactive	–	–	–
C1CCC(SSC2CCCCC2)CC1	inactive	inactive	–	–	inactive	inactive	inactive	inactive	inactive	–	–	inactive	inactive	inactive	inactive	inactive	inactive	inactive	inactive	inactive
NC1CCCCC1N (centres undefined)	inactive	–	inactive	inactive	inactive	inactive	inactive	inactive	inactive	inactive	inactive	inactive	inactive	inactive	inactive	inactive	inactive	inactive	inactive	–
ClC/C=C\CCl	inactive	–	inactive	inactive	inactive	inactive	inactive	inactive	inactive	inactive	–	inactive	inactive	inactive	inactive	inactive	inactive	inactive	inactive	inactive
CC(C(=O)O)c1cccc(C(=O)c2ccccc2)c1 (centres undefined)	inactive	inactive	–	–	–	–	–	–	–	–	–	inactive	inactive	inactive	–	inactive	–	–	–	inactive
Oc1ccc(O)c2c(O)cccc12	inactive	–	inactive	inactive	inactive	inactive	inactive	inactive	inactive	inactive	inactive	inactive	inactive	inactive	inactive	inactive	inactive	inactive	inactive	–
CCCCC(CC)COC(=O)CC(C(=O)OCC(CC)CCCC)S(=O)(=O)O (centres undefined)	26.3 µM (active)	inactive	–	inactive	–	44 µM (active) and inactive	35 µM (active)	39.2 µM (active)	inactive	42 µM (active) and 43.6 µM (active)	–	inactive	inactive	inactive and 61.1 µM (active)	inactive	–	inactive	–	–	inactive
CO[C@@]1(NC(=O)C(C(=O)O)c2ccc(O)cc2)C(=O)N2C(C(=O)O)=C(CSc3nnnn3C)CO[C@@H]21 (some centres undefined)	inactive	–	inactive	inactive	inactive	inactive	inactive	inactive	inactive	–	inactive	inactive	inactive	inactive	inactive	inactive	inactive	inactive	–	inactive
CCOc1ccc2c(c1)C(C)=CC(C)(C)N2	inactive	68.2 µM (active) and 68.6 µM (active)	–	inactive	–	inactive	inactive	inactive	inactive	54.7 µM (active) and inactive	54.7 µM (active) and inactive	–	inactive	–	inactive	inactive	inactive	inactive	–	–
OC1OC[C@@H](O)[C@H](O)[C@H]1O (some centres undefined)	inactive	–	inactive	inactive	inactive	inactive	inactive	inactive	inactive	inactive	inactive	inactive	inactive	inactive	inactive	inactive	–	inactive	inactive	inactive
NC(=O)NNC(N)=O	inactive	–	inactive	inactive	inactive	inactive	inactive	inactive	inactive	inactive	inactive	inactive	inactive	inactive	inactive	inactive	inactive	inactive	inactive	–
O=C(O)c1ccccc1-n1cc(C(=O)O)c(=O)c2cc(Nc3c(F)cc(F)cc3Cl)c(Cl)cc21	inactive	–	inactive	inactive	inactive	inactive	inactive	inactive	inactive	inactive	inactive	inactive	–	–	inactive	inactive	inactive	inactive	inactive	–
CCc1occc(=O)c1O	inactive	–	inactive	inactive	inactive	inactive	inactive	inactive	inactive	inactive	inactive	inactive	inactive	inactive	inactive	inactive	inactive	–	inactive	inactive
NCCNCCNCCN	inactive	–	inactive	inactive	inactive	inactive	inactive	inactive	inactive	inactive	inactive	inactive	inactive	inactive	inactive	inactive	inactive	inactive	–	inactive
CCCCCCCOC(=O)c1ccccc1C(=O)OCCCCCCC	inactive	–	inactive	inactive	inactive	inactive	inactive	inactive	inactive	inactive	inactive	inactive	inactive	inactive	inactive	inactive	inactive	inactive	inactive	inactive
COc1ccc(C)cc1	inactive	–	inactive	inactive	inactive	inactive	inactive	inactive	inactive	inactive	inactive	inactive	inactive	inactive	inactive	inactive	–	inactive	inactive	–

Reference: PubChem BioAssay (Tox21)
